# Reference: PubChem BioAssay (EPA / NIEHS)
# The source made the active and inactive calls. The calls were made as follows: active = hit-call score of the fitted dose curve at least 0.9, where 1 is the maximum; inactive = score below 0.9.
# Assay: CEETOX_H295R_OHPROG: CeeTox H295R High-throughput Steroidogenesis Assay for OH-Progesterone (OHPROG) (AID 2283435)
# Settings: actives raise or lower the signal
# Experimental: CEETOX_H295R is a cell-based, multiplexed-readout assay that uses H295R, a human adrenal gland cell line, with measurements taken at 48 hours after chemical dosing in a 96-well plate.CEETOX_H295R_OHPROG is one of 23 assay component(s) measured or calculated from the CEETOX_H295R assay. It is designed to make measurements of hormone induction, a form of inducible reporter, as detected with absorbance signals by HPLC-MS-MS technology.Data from the assay component CEETOX_H295R_OHPROG was analyzed into 1 assay endpoint. This assay endpoint, CEETOX_H295R_OHPROG, was analyzed with bidirectional fitting relative to DMSO as the negative control and baseline of activity. Using a type of inducible reporter, gain or loss-of-signal activity using HPLC-MS-MS was used to understand synthesis of 17alpha-hydroxyprogesterone in H295R cell line at 48hr of chemical exposure. To generalize the intended target to other relatable targets, this assay endpoint is annotated to the steroid hormone intended target family, where the subfamily is progestagens.
# Cell culture and media preparation procedures were conducted in accordance with OECD Test No. 456 guidelines, with minor modifications. H295R cells (ATCC CRL-2128) were expanded for 5 passages and frozen in batches in liquid nitrogen. Prior to the steroidogenesis assay, H295R cells were thawed and passed at least 4 times. The maximum passage was 10. Cells were maintained in a 1:1 mixture of DMEM/F12 supplemented with 5ml/L ITS+ Premix (BD Bioscience) and 12.5 ml/L Nu-Serum (BD Bioscience). After seeding cells into 96-well plates at 50-60% confluency, cells were allowed to adhere overnight. Prior to chemical testing, culture medium was replaced with 175 uL medium containing 10 uM forskolin to stimulate steroidogenesis for 48 hours. Following prestimulation, forskolin medium was replaced with medium containing test chemical solubilized in DMSO (ensuring a final concentration of 0.1% DMSO). Test chemicals were incubated for 48 hours, then the medium was removed and split into 2 vials containing approximately 75uL each, and stored at -80 C prior to hormone analysis. For steroid quantification, media samples were shipped to OpAns, LLC (Durham, NC) on dry ice, and samples were thawed to room temperature prior to liquid-liquid extraction. Steroid hormones were extracted from media samples using methyl tertbutyl ether (MTBE). An extra derivatization with dansyl chloride was included for estrogen (estrone and estradiol) detection only. Steroid hormones were separated by HPLC, eluted using a reverse phase C18 gradient with electrospray positive ionization, followed by quantification by tandem mass spectrometry (MS/MS). Data were acquired on a MassHunter Workstation Acquisition version B03.01 (Agilent Technologies, Inc.) and processed using MassHunter Quantitative Analysis for QQQ. Accuracy was determined for each hormone analyte from 3 standards to determine upper and lower limits of quantification (ULOQ and LLOQ, respectively) using a 7-point standard curve. Precision and accuracy of the extraction and quantification methods were calculated as the percent relative standard deviation (%RSD) of the spiked standards and percent spiked standard recovered, respectively. […] Test medium was removed following chemical exposure, and cell viability was evaluated in the same wells by MTT. MTT procedures were as follows: after removal of test medium, 500 uL of 0.5 mg/ml of 3-[4,5-dimethylthiazol-2-y]2,5-diphenyltetrazoliumbromide solution was added to the cells. Following a 4-hour incubation at 37 C and 5% CO2 to allow formazan-crystal formation, the MTT solution was removed and blue formazan salt crystals were solubilized using 500uL anhydrous isopropanol with shaking for 20 minutes. Absorbance was read at 570 and 650nm using a Packard Fusion microplate reader. Background correction of absorbance units was used to determine percent change relative to controls. […]
SMILES,outcome,AC50
Nc1ccc(Cl)cc1N,inactive,–
CCCCCOC(=O)c1ccccc1C(=O)OCCCCC,inactive,–
Nc1ccc(Cc2ccc(N)cc2)cc1,–,4.68 µM (active)
O=C(Oc1ccc(Br)cc1)N1CCN2CCC1CC2,–,12.8 µM (active)
CCOc1cccc(C2(N3CCN(c4ccccc4)CC3)CCC(C)CC2)c1 (configuration not stated),–,35.7 µM (active)
CC(C)(O)c1cnn2c(-c3ccc(F)c(-c4c(F)cccc4C#N)c3)cnc2n1,–,0.408 µM (active)
CNC(=O)Oc1cccc2c1OC(C)(C)C2,inactive,–
CCC(C)c1ccc(O)cc1 (configuration not stated),–,22.5 µM (active)
N#CC(Br)(Br)C(N)=O,inactive,–
CC(C)N(Cc1ccccc1)C(=O)C(C)(C)C,inactive,–
Cc1cc(N=Nc2ccccc2C)ccc1N,–,1.79 µM (active)
O=P(OCCCl)(OCCCl)OCCCl,inactive,–
CCCCCCCCCCCCCN1CC(C)OC(C)C1 (configuration not stated),–,17.6 µM (active)
Nc1ccc(Oc2ccc(N)cc2)cc1,inactive,–
COP(=S)(OC)SCN1C(=O)c2ccccc2C1=O,inactive,–
c1ccc2c(c1)-c1cccc3cccc-2c13,–,30.7 µM (active)
Cn1cc(-c2ccccc2)c(=O)c(-c2cccc(C(F)(F)F)c2)c1,inactive,–
Oc1ccc2ccc3cccc4ccc1c2c34,inactive,–
c1ccc(N=Nc2ccccc2)cc1,inactive,–
O=[N+]([O-])c1ccc(Oc2ccc(Cl)cc2Cl)cc1,inactive,–
CCOC(=O)[C@]1(c2ccccc2)Oc2ccccc2[C@@H]1N,–,3.16 µM (active)
O=C(Nc1ccccc1)c1ccccc1I,–,40.9 µM (active)
Cc1cccc(N)c1N,–,18.5 µM (active)
Cc1ccc(N=C=O)cc1N=C=O,inactive,–
CC(C)(C)C(O)(CCc1ccc(Cl)cc1)Cn1cncn1 (configuration not stated),–,0.552 µM (active)
Nc1ccc(N=Nc2ccccc2)cc1,–,12.6 µM (active)
c1ccc(NNc2ccccc2)cc1,–,48.6 µM (active)
